From PubChem BioAssay (NCATS) come the findings set out here.

Assay [1] addresses Luciferin 4-monooxygenase (Photinus pyralis) (UniProt P08659). In words: Primary firefly luciferase (FLuc) qHTS assay for identification of artifact compounds. (AID 1845220).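 Note: plate controls were DMSO vehicle for no effect and no enzyme for full effect; nearly all actives have a fitted effect of over 60% in size.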 The conditions noted are these: outcome: dose series up to 54.1 µM unless noted. Summed up:
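Compounds sat 15 min at room temperature with 10 uM luciferin and 10 uM ATP (pH 7.6 Tris acetate). Firefly luciferase (10 nM final) was then added, and luminescence was read 5 min later. Data normalized to no-enzyme and DMSO controls were Hill-fitted.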
(qHTS replaces the single test concentration by a dilution series.)

Assay [2] is described as follows: Primary fluorescence-based thiol-reactive (MSTI) qHTS assay for identification of artifact compounds. (AID 1845221).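 Note: thiol-reactive compounds lower the probe fluorescence signal; nearly all actives have a fitted effect of over 65% in size.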 Summed up: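 Probe: MSTI 4 uM, PBS pH 7.4, 2% DMSO. Incubation 1 h, RT, light-protected. Readout fluorescence 525/598 nm.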
In assay [3] the test system is Nanoluciferase (engineered Oplophorus gracilirostris luciferase). In words: Primary Nanoluciferase (NLuc) qHTS assay for identification of artifact compounds. (AID 1845222).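 Note: 0% = DMSO and -100% = no enzyme.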 An outline of the steps: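 Luminescence from secreted NLuc (filtered, 1:55-diluted S16 cell medium) read 5 min after Nano-Glo substrate; compounds preincubated 15 min, RT. Hill fits of inhibition normalized to DMSO and no-enzyme.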

The nature of assay [4]: Primary redox qHTS assay for identification of artifact compounds. (AID 1845223). An outline of the steps: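 Amplex Red (25 uM) and HRP (250 mU/mL) in HBSS, with compounds for 15 min, then 250 uM DTT for 30 min, room temperature, dark. Fluorescence 525/598 nm read; normalized to DMSO and 10 uM DA3003; Hill fit.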
A short description of assay [5]: Quantitative High-Throughput drug screen in 47 multiple myeloma cell lines against the NCATS MIPE library collection: FR4_PLB cell viability assay (AID 1918924; note: nearly all actives have a fitted effect of over 35% in size; note: potency is the fitted concentration of half-maximal effect). An outline of the steps: (§1)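 Luminescent ATP measurement with CellTiter-Glo gives viability, scaled between DMSO-only wells (100%) and media-only wells (0%). Cells, 500 per well, faced library compounds for 48 hours at 37C.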

A short description of assay [6]: Quantitative High-Throughput drug screen in 47 multiple myeloma cell lines against the NCATS MIPE library collection: Delta47_JCRB cell viability assay (AID 1918925; note: nearly all actives have a fitted effect of over 45% in size; note: potency is the fitted concentration of half-maximal effect). Summed up: (§2)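 Myeloma cells (500 per well) were exposed to MIPE 4.0 compounds by pin transfer and incubated 48 hours at 37C, 5% CO2. Viability was read as ATP by CellTiter-Glo luminescence, normalised to DMSO (100%) and media-only (0%) wells.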

A short description of assay [7]: Quantitative High-Throughput drug screen in 47 multiple myeloma cell lines against the NCATS MIPE library collection: EJM_DSMZ cell viability assay (AID 1918926; note: nearly all actives have a fitted effect of over 30% in size). Summed up:
as §2

Assay [8] can be described thus: Quantitative High-Throughput drug screen in 47 multiple myeloma cell lines against the NCATS MIPE library collection: AMO1_DSMZ cell viability assay (AID 1918927; note: nearly all actives have a fitted effect of over 30% in size; note: potency is the fitted concentration of half-maximal effect). Summed up:
as §2

The nature of assay [9]: Quantitative High-Throughput drug screen in 47 multiple myeloma cell lines against the NCATS MIPE library collection: ARP1_JJKsccF8 cell viability assay (AID 1918928; note: nearly all actives have a fitted effect of over 40% in size; note: potency is the fitted concentration of half-maximal effect). An outline of the steps:
(§3)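 Myeloma cells, 500 per well, were exposed to MIPE 4.0 drugs by pin transfer for 48 h at 37 °C, 5% CO2. Viability was read as ATP luminescence with CellTiter-Glo, normalised to DMSO-only (100%) and medium-only (0%) wells.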

Assay [10] can be described thus: Quantitative High-Throughput drug screen in 47 multiple myeloma cell lines against the NCATS MIPE library collection: Karpas620_DSMZ cell viability assay (AID 1918959). Note: nearly all actives have a fitted effect of over 30% in size. Note: potency is the fitted concentration of half-maximal effect. Summed up: as §1
The nature of assay [11]: Quantitative High-Throughput drug screen in 47 multiple myeloma cell lines against the NCATS MIPE library collection: KMM1_JCRB cell viability assay (AID 1918960). Note: nearly all actives have a fitted effect of over 30% in size. Note: potency is the fitted concentration of half-maximal effect. Summed up:
as §3

The nature of assay [12]: Quantitative High-Throughput drug screen in 47 multiple myeloma cell lines against the NCATS MIPE library collection: KHM11_PLB cell viability assay (AID 1918962). Note: nearly all actives have a fitted effect of over 35% in size. Note: potency is the fitted concentration of half-maximal effect. Summed up: as §1
A short description of assay [13]: Quantitative High-Throughput drug screen in 47 multiple myeloma cell lines against the NCATS MIPE library collection: JIM3_ECACC cell viability assay (AID 1918963; note: nearly all actives have a fitted effect of over 35% in size; note: potency is the fitted concentration of half-maximal effect). An outline of the steps: as §1
A short description of assay [14]: Quantitative High-Throughput drug screen in 47 multiple myeloma cell lines against the NCATS MIPE library collection: JIM1_ECACC cell viability assay (AID 1918964; note: potency is the fitted concentration of half-maximal effect). An outline of the steps:
as §2

A short description of assay [15]: Quantitative High-Throughput drug screen in 47 multiple myeloma cell lines against the NCATS MIPE library collection: INA6_PLB cell viability assay (AID 1918965; note: nearly all actives have a fitted effect of over 55% in size; note: potency is the fitted concentration of half-maximal effect). An outline of the steps: (§4)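 Steps: seed 500 cells per well; pin-transfer MIPE 4.0 library; incubate 48 h at 37C, 5% CO2, humidified; add CellTiter-Glo, 5 min room temperature; read luminescence.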
The nature of assay [16]: Quantitative High-Throughput drug screen in 47 multiple myeloma cell lines against the NCATS MIPE library collection: ARD_JJKsccE7 cell viability assay (AID 1918929). Summed up:
as §2

The target in assay [17] is Glutathione peroxidase 1 (Homo sapiens) (UniProt P07203). In words: Primary qHTS Assay for Inhibitors of Recombinant Selenoprotein Glutathione Peroxidase 1 (GPX1) (AID 1845191). Note: nearly all actives have a fitted effect of over 65% in size. An outline of the steps:
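10 nM GPX1 + cpd, 30 min RT; start w/ 1 mM GSH, 0.5 mM cumene hydroperoxide, 0.5 mM NADPH, 100 nM GR, 0.01% BSA; buffer 50 mM Tris-HCl pH 7.5, 2 mM EDTA, 150 mM NaCl; Fl 340/450, 0 & 15 min.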

A short description of assay [18]: Quantitative High-Throughput drug screen in 47 multiple myeloma cell lines against the NCATS MIPE library collection: Karpas417_ECACC cell viability assay (AID 1918961). Note: potency is the fitted concentration of half-maximal effect. The conditions noted are these: Karpas417 myeloma viability, CellTiter-Glo ATP luminescence, 48 h; viability (% of DMSO): at 45.8 µM (top of the series). Summed up: as §4
A general note: In ATP-based viability assays light output follows the ATP content of the culture.

Inconclusive results are not listed. Active and inactive are the calls of the source. Calls come from the whole dose curve; as a rule, active = well fitted curve in the direction sought with a large enough effect; inconclusive = small, poorly fitted or top-dose-only effect, or another doubt; inactive = no such curve, though single readings can be large; an effect the other way counts as inactive or inconclusive.

Sequence of Glutathione peroxidase 1 (Homo sapiens) (P07203 whole entry, looked up): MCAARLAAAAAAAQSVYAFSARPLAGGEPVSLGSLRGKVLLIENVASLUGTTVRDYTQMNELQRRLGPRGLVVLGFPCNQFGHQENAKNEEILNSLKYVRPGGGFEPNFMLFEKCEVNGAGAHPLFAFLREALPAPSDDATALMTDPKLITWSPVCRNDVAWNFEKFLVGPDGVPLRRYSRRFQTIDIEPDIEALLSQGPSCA

Take `CC(N[C@H]1C[C@H]1c1ccccc1)c1ccc2c(c1)OCCO2` (some centres not stated): the result in [1], in assay [3] and in assay [4] was inactive. The Potency result in [2], in [5], in assay [6], in assay [7], in [8] and in assay [10] was “inactive” throughout. In addition, the Potency result in [11], in assay [12], in [13], in assay [14] and in assay [15] was “inactive” throughout. Also, in assay [9], the Potency was 8.33 µM (active).
As for `C[C@]12CCC(=O)C(O)=C1CC[C@@H]1[C@H]3CCC(=O)[C@@]3(C)CC[C@@H]12`, the Potency result in assay [5], in [6], in assay [7], in [8], in assay [16] and in assay [10] was “inactive” in each case. Moreover, the Potency entry in assay [11], in assay [12] and in assay [13] was “inactive” in each case.
Take `CSCC[C@@H](NC(=O)[C@@H](Cc1ccccc1)NC(=O)CNC(=O)CNC(=O)[C@@H](N)Cc1ccc(O)cc1)C(=O)O`: the Potency entry in [17], in assay [5], in [6], in assay [7], in [8] and in [9] was “inactive” throughout. Further, the Potency entry in assay [11], in [12], in assay [13] and in assay [15] was “inactive” each time. Further, the viability (% of DMSO) in [18] is 132% (active).
For `CC(=Cc1csc(C)n1)[C@@H]1C[C@H]2O[C@@H]2CCC[C@H](C)[C@@H](O)[C@@H](C)C(=O)C(C)(C)[C@@H](O)CC(=O)O1`, the Potency result in assay [5], in assay [6], in assay [7], in [9], in assay [13] and in assay [15] was “inactive” in each case. In addition, the Potency in assay [8], in assay [11] and in [14] was 0.001 µM (active) throughout.
Turning to `O=[N+]([O-])c1ncc[nH]1`, the Potency entry in assay [5], in [6], in [7], in assay [8], in assay [9] and in [10] was “inactive” each time. For the same molecule, the Potency result in assay [11], in assay [18] and in assay [13] was “inactive” each time.
As for `CC(C)[C@]12O[C@@H]1[C@@H]1O[C@]13[C@]1(O[C@H]1C[C@@H]1C4=C(CC[C@@]13C)C(=O)OC4)[C@H]2O`, the Potency result in assay [5], in [6], in assay [7], in assay [8], in assay [9] and in [10] was “inactive” in each case. For the same molecule, the Potency entry in [11], in [18], in [12], in assay [13], in assay [14] and in assay [15] was “inactive” in each case.
For `CCCCCC[C@H]1C(=O)O[C@H](C)[C@H](NC(=O)c2cccc(NC=O)c2O)C(=O)O[C@@H](C)[C@@H]1OC(=O)CC(C)C`, the Potency result in assay [17] was “inactive”. Further, the Potency in assay [5] is 0.0662 µM (active); in assay [6], 0.0526 µM (active); in [8] it was 0.235 µM (active); in [9], 0.0418 µM (active); in [10], 0.935 µM (active); in assay [11] it was 0.418 µM (active). Moreover, the Potency in assay [18] was 0.332 µM (active); in assay [12], 0.105 µM (active); in assay [13], 0.0469 µM (active); in assay [14] it was 0.372 µM (active); in assay [15], 0.0833 µM (active).
As for `CCc1c(C(=O)C(N)=O)c2c(OCC(=O)O)cccc2n1Cc1ccccc1`, the Potency entry in assay [17], in assay [5], in assay [6], in [7], in assay [8] and in assay [16] was “inactive” throughout. For the same molecule, the Potency entry in assay [10], in assay [11], in assay [18], in assay [13], in assay [14] and in [15] was “inactive” in each case. The call in [1], in [3] and in [4] was inactive.
